In PubChem BioAssay AID504832 (National Center for Advancing Translational Sciences (NCATS), 2011):
Hit rate of the full screen: of about 310,000 compounds, about 18,000 (5.8%) were called active. Inconclusive results (about 22%) are left out. The entries come from a sample that favours actives as a whole. Values without a mark were called inactive. The call rests on the fitted dose curve; in most records, active means well fitted inhibition curve with a large enough effect; inconclusive means small, poorly fitted or top-dose-only effect, or another doubt; inactive means no such curve, though single readings can be large or run the other way.

assay: Primary qHTS for delayed death inhibitors of the malarial parasite plastid, 48 hour incubation; settings: P. falciparum luciferase growth in erythrocytes; series mostly up to 28.7 µM; activity change, negative = inhibition: at the top concentration
Text: The goal of this screen is to discover new antimalarial compounds that act by inhibiting the development of the apicoplast in the malarial parasite Plasmodium falciparum. The biochemical processes that make this organelle essential for erythrocytic stage parasites are not well understood. However, antibiotics such as azithromycin and tetracycline, which target the apicoplast translational machinery, have a potent antimalarial effect.
We have developed a cell-based assay that measures parasite growth based on the expression of an integrated copy of a firefly luciferase reporter. To detect small molecules that cause this "delayed death" phenotype, erythrocytes infected with the luciferase-expressing parasites were incubated with compounds for either one or two generations, corresponding to 48 and 96 hours, respectively. Compounds that inhibit parasite growth in the second generation, but not the first, should be enriched in antimalarials that target the apicoplast. Growth inhibition is detected by a decrease in luciferase activity.
Assay Provider: David Fidock and Eric Ekland, Columbia University
Keywords: NIH Roadmap, MLPCN, MLI, MLSMR, qHTS, NCGC, qHTS, malaria, luciferase, viability
Four microliters of culture medium (RPMI 1640 with 0.5% w/v Albumax (GIBCO), 24 mM sodium bicarbonate and 10 ug/mL gentamycin) were dispensed by a Multi-drop Combi into white solid 1536-well plates (Grenier) and 23 nL compound was added by a pin tool. Four microliters of infected erythrocytes (2% hematocrit, 0.1% parasitemia final concentration) in culture medium were dispensed and the plates incubated for 48 hours at 37 C in 5% CO2. Two microliters of luciferase detection reagent was added and luminescence was detected by a ViewLux (PerkinElmer) reader.
On the % scale 0 is the no-effect control and ±100 the full control effect; potency means the concentration at half of the fitted maximal effect.

Row | SMILES | activity change, negative = inhibition | Potency
1 | COc1ccc(C(=O)O/N=C(\N)Cc2ccc(Cl)cc2Cl)cc1OC |  | 13.1 µM (active)
2 | CCN(c1ccccc1)S(=O)(=O)c1ccc(OCC(=O)N2CCCC2)cc1 |  | 9.28 µM (active)
3 | Cc1ccc(NC(=O)CN(C)C(=O)Cn2nnc(-c3ccccc3)n2)cc1 | 12% | 
4 | Cc1cc(C)c(NC(=O)C[N+](C)(C)CC(O)COc2cccc3ccccc23)c(C)c1 (stereo not drawn) |  | 5.22 µM (active)
5 | CC(=O)c1ccc(N2Cc3ccccc3C2)cc1 | 140% | 
6 | CC1CC(C)CN(S(=O)(=O)c2cccc3nonc23)C1 (stereo not drawn) | 32.9% | 
7 | CCN(C(=O)COC(=O)c1c(C)nn(-c2ccccc2)c1Cl)c1c(N)n(Cc2ccccc2)c(=O)[nH]c1=O |  | 10.4 µM (active)
8 | COc1cccc(CNC(=O)CCCC(=O)Nc2cccc([N+](=O)[O-])c2)c1 | -0.0338% | 
9 | COCCOC(=O)C1=C(C)Nc2nc(C)nn2C1c1ccccc1 (stereo not drawn) | 3.78% | 
10 | O=C(c1ccc(Cl)cc1)N1N=C(c2ccccn2)CC1(O)C(F)(F)F (stereo not drawn) |  | 4.65 µM (active)
11 | COc1cc(/C=C/C(=O)O)cc(S(=O)(=O)Nc2ccccc2C(=O)NCCc2ccccc2)c1OC | 38.7% | 
12 | O=C(NC(=S)Nc1ccc(Cl)c(C(=O)O)c1)c1cncc(Br)c1 | 36% | 
13 | O=C(NCc1cccc(Cl)c1)C1CCC(=O)N(C2CC2)C1 (stereo not drawn) | -4.23% | 
14 | Cc1cc(OCC(=O)N(C)c2c(N)n(Cc3ccccc3)c(=O)[nH]c2=O)c(C(C)C)cc1Cl | -4.06% | 
15 | COc1ccc(CCNC(=O)CN(C)S(=O)(=O)c2ccc3nc(C)sc3c2)cc1OC | -21.8% | 
16 | CCOC(=O)c1ccc(NC(=O)c2nc[nH]c2C(=O)NCc2ccccc2)cc1 | -4.47% | 
17 | CCCCc1ccc(NC(=O)NCc2cccnc2)cc1 | 5.5% | 
18 | O=S(=O)(Nc1cc(S(=O)(=O)N2CCOCC2)ccc1N1CCCC1)c1cccs1 | 13.2% | 
19 | CCOc1ccccc1NS(=O)(=O)c1c[nH]c(C(=O)OC)c1 | 49.8% | 
20 | COc1ccc(C=C(C#N)C#N)c(CSc2ccccn2)c1 | -16.3% | 
21 | CC(=O)Nc1ccc(S(=O)(=O)NC2Cc3ccccc3C2)cc1 | -8.94% | 
22 | O=c1ccn(Cc2ccccc2Cl)cc1 | 15.8% | 
23 | CCn1c(SC(C)C(=O)Nc2ccc(N3CCOCC3)cc2)nnc1-c1ccco1 (stereo not drawn) | 7.63% | 
24 | Cc1cc(=O)oc2c(C)c(OCC(=O)N3CCN(Cc4ccc5c(c4)OCO5)CC3)ccc12 | 4.8% | 
25 | CCOC(=O)c1c(-c2ccccc2)oc2cc(Br)c(O)c(C=O)c12 |  | 9.28 µM (active)
26 | CCOC(=O)N1CCN(C(c2cccnc2)c2ccc3cccnc3c2O)CC1 (stereo not drawn) |  | 11.7 µM (active)

Row | SMILES | activity change, negative = inhibition | Potency
27 | Cc1cc(NCc2ccco2)n2c(nc3ccccc32)c1C#N |  | 4.15 µM (active)
28 | O=C(NCCC1CCCCN1S(=O)(=O)c1cccs1)C(=O)Nc1ccc(F)cc1F (stereo not drawn) | 5.8% | 
29 | Cc1c(S(=O)(=O)NC(C)c2ccccc2)c(=O)n(C)c(=O)n1C (stereo not drawn) | -4.57% | 
30 | O=C(CN1CCN(S(=O)(=O)c2ccc(F)cc2)CC1)NC1CC1 | 9.53% | 
31 | Cc1csc(NC(=O)CSc2nc(=O)cc(N)n2-c2ccc(F)cc2)n1 | -0.578% | 
32 | Cc1ccc(Cl)cc1N1CCN(C(=O)c2cccc3c(=O)c(C)c(-c4ccccc4)oc23)CC1 |  | 9.28 µM (active)
33 | COc1cc(CCC(=O)N2CCN(c3ccccc3Cl)CC2)cc(OC)c1OC | 1.7% [at 0.00184 µM] | 
34 | CC1=NC2(CCCc3c2no[n+]3[O-])N(O)C1(C)C (stereo not drawn) |  | 7.38 µM (active)
35 | CCO[C@H]1OC(C(=O)N2CCCCCCC2)=C[C@@H](c2ccc(C(F)(F)F)cc2)[C@@H]1CCCO |  | 3.7 µM (active)
36 | O=C(N/N=C/c1ccccn1)c1ccc(S(=O)(=O)N2CCCCCC2)cc1 | -4.68% | 
37 | Cc1ccc2nc(SCC(=O)N3CCN(c4ccccc4)CC3)nc(=O)n2c1 | -10.8% | 
38 | Cc1ccc(C)c(NC(=S)NCC(c2cccnc2)N2CCOCC2)c1 (stereo not drawn) | 18.8% | 
39 | CN(CCc1ccccc1)c1ccc([N+](=O)[O-])cn1 | 39.2% | 
40 | O=C(O)[C@@H](S)[C@H](S)C(=O)O |  | 4.26 µM (active)
41 | O=S(=O)(NC1CC2CCC1C2)c1ccc(Cl)cc1 (stereo not drawn) | -3.94% | 
42 | O=C(CN1C(=O)COc2ccccc21)NCCN1CCc2ccccc2C1 | -9.1% | 
43 | O=C(COC(=O)c1ccc2ncsc2c1)Nc1ccc(Cl)cc1 | 47.1% | 
44 | COc1ccccc1C(=O)COC(=O)CNS(=O)(=O)c1ccc(NC(C)=O)cc1 | 6.09% | 
45 | O=CN1CCN(C(=O)c2ccc(Br)o2)CC1 | 4.43% | 
46 | Cc1cc(NC(C)C)n2c(nc3ccccc32)c1C#N | -23.9% | 
47 | c1ccc(CCn2nnnc2CN2CCN(C3CCCC3)CC2)cc1 | 16.5% | 
48 | CCOc1ncccc1C(=O)OCC(=O)NC1CC1 | 18.9% | 
49 | CC(C)(C)c1ccc(CN2C(=O)CN=C(c3ccccc3)c3ccccc32)cc1 |  | 2.08 µM (active)
50 | COc1ccc(OC)c(/C(C)=N\NC(=O)c2cc3cc(Cl)ccc3n2C)c1 | -1.37% | 
51 | COCCn1c(SCC(=O)Nc2nc(C)cs2)nnc1C(C)C | 4.19% | 
52 | O=C(O)c1ccccc1-c1ccccc1C(=O)Nc1ccccc1Br | 15.8% | 

Row | SMILES | activity change, negative = inhibition | Potency
53 | O=S(=O)(c1ccc(F)cc1)N1CCN(C(=S)NC2CCCC2)CC1 |  | 7.38 µM (active)
54 | Cc1ccc(-c2nnc(SCC(=O)N/N=C/c3cccs3)n2-c2ccc(C)cc2)cc1 | -12.7% | 
55 | COc1cccc2sc(N(CCCN(C)C)C(=O)C(c3ccccc3)c3ccccc3)nc12 |  | 13.1 µM (active)
56 | COc1ccc(CCN(C)CCN2C(=O)c3ccccc3C2=O)cc1OC | 0.247% | 
57 | O=C(NCCN1CCN(Cc2ccccc2)CC1)c1cc2c(=O)[nH]c3ccccc3c2s1 |  | 10.4 µM (active)
58 | C=CC[n+]1c(-c2ccc(C)cc2)csc1NNC(=O)Nc1ccccc1 |  | 11.7 µM (active)
59 | C[C@H](NC(=O)c1nc[nH]c1C(=O)N[C@@H](C)C(=O)OC(C)(C)C)C(=O)OC(C)(C)C |  | 9.28 µM (active)
60 | O=C(CSc1n[nH]c(=O)n1-c1ccccc1)Nc1ccccc1C(F)(F)F | -17.8% | 
61 | COc1ccccc1/C=C1\SC(=O)N(CCC(=O)N(C)C2CCS(=O)(=O)C2)C1=O (stereo not drawn) | -8.56% | 
62 | COc1ccc(-c2nnc(SCC(=O)Nc3cccnc3Cl)n2C)cc1 | 8.45% | 
63 | Cc1ccccc1C(=O)Nc1ccccc1NC(=O)c1ccccc1C | 1.11% [at 0.00184 µM] | 
64 | COc1cc(S(=O)(=O)Nc2ncn[nH]2)ccc1Cl | 41.9% | 
65 | Cc1ccc(S(=O)(=O)N(C)C)cc1NC(=O)COC(=O)/C=C/c1cccs1 | 7.2% | 
66 | Cc1nn(-c2ccccc2)c(C)c1C(=O)OCC(=O)NC(=O)NC1CCCCC1 | 1.1% | 
67 | Cc1cccn2c(=O)nc(SCC(=O)NCc3ccccc3Cl)nc12 | -0.0063% | 
68 | CCC(=O)Nc1cccc(NC(=O)CSc2nnnn2C2CCCC2)c1 | -28.4% | 
69 | CCc1ccc(N2CC(C(=O)N3CCCCCC3)CC2=O)cc1 (stereo not drawn) | 15.9% | 
70 | CC(=O)N/C(=C\c1ccccc1)C(=O)OC(C)C(=O)N(C)c1ccccc1 (stereo not drawn) | -7.82% | 
71 | C=CCOc1ccc(/C=C/C(=O)OC(C)C(=O)Nc2ccc(NC(C)=O)cc2)cc1 (stereo not drawn) | 32.7% | 
72 | Cc1ccc(S(=O)(=O)N2CCC(C(=O)N[C@@H](C)C(=O)NCc3ccco3)CC2)cc1 | -1.32% | 
73 | CC(C)[C@@H](NC(=O)OC(C)(C)C)C(=O)NCC1CCC(C(=O)N[C@@H](Cc2ccccc2)C(=O)O)CC1 (stereo partly drawn) | -7.46% | 
74 | O=C(CCNC(=O)c1ccccc1)Nc1nc2ccccc2s1 | 109% | 
75 | CCCC(C)c1nnc(NC(=O)C2CC(=O)N(c3ccc(OCC)cc3)C2)s1 (stereo not drawn) | 5.54% | 
76 | CC1CCCCN1CC(=O)NCc1ccc2c(c1)OCO2 (stereo not drawn) | 13.3% | 
77 | Cc1ccc(C)n1C(Cc1ccccc1)C(=O)O (stereo not drawn) | 4.96% | 
78 | O=S(=O)(Nc1ccc(-c2ccc(N3CCOCC3)nn2)cc1)c1cc(Cl)ccc1Cl | -10.8% | 

Row | SMILES | activity change, negative = inhibition | Potency
79 | CC1C(=O)N(Cc2ccccc2)c2ccccc2N1C(=O)c1ccccc1 (stereo not drawn) | 0% | 
80 | CCC(=O)c1ccc(OCC(=O)OCC(=O)NC2CCCCCC2)cc1 | -18.2% | 
81 | CN(C(=O)Cn1nnc(-c2ccc(F)cc2)n1)C1CCS(=O)(=O)C1 (stereo not drawn) | -28.7% | 
82 | O=C(CSc1n[nH]c(-c2cccs2)n1)N1CCCCC1 | 25.1% | 
83 | CCOC(=O)N1CCC(c2cc(=O)n(-c3ccccc3)[nH]2)CC1 |  | 9.28 µM (active)
84 | CC1CCC(NC(=O)CNC(=O)c2ccc3ccccc3c2)CC1 (stereo not drawn) | 51.1% | 
85 | Cc1ccccc1NC(=O)c1cc(S(=O)(=O)Nc2cccc(C(=O)O)c2)ccc1Cl | 9.49% | 
86 | CCOc1ccc(N(C)Cc2cc(=O)oc3ccc(OC)cc23)cc1 | -9.2% | 
87 | CC(C)c1nc(SCC(=O)Nc2cccc(C(=O)O)c2)c2c3c(sc2n1)CCCC3 | 27.6% | 
88 | COc1ccc(-c2cc(C(=O)NC(Cc3c[nH]c4ccccc34)C(=O)O)c(C)o2)cc1OC (stereo not drawn) | 36.3% | 
89 | OCC[C@H]1C[C@@H](O)[C@H](O)[C@]2(OCCCc3ccccc32)O1 | -27.5% | 
90 | CCC1CCCCN1CCCNC(=O)c1cc2c(Cl)nc3ccccc3c2s1 (stereo not drawn) |  | 11.7 µM (active)
91 | O=Cc1c(NCCCN2CCCC2=O)c2ccccc2[nH]c1=O | -0.852% | 
92 | COCC(=O)N1CCc2ccc(NC(=O)c3ccccc3Cl)cc2C1 | -9.2% | 
93 | Cc1c(C=O)n(C)n(-c2ccccc2)c1=O | 8.37% | 
94 | Cc1cc(-c2ccc(S(=O)(=O)N3CCN(c4cccc(C(F)(F)F)c4)CC3)s2)on1 | -14.9% | 
95 | Cc1ccc(C(CNC(=O)Nc2ccccc2)N2CCN(C)CC2)cc1 (stereo not drawn) | 6.15% | 
96 | O=C(CSCc1ccccc1)Nc1ccccc1 | 56.7% | 
97 | CN(CC(=O)Nc1ccc(Cl)cc1)CC(=O)Nc1cccc2ccccc12 | 12.5% | 
98 | Cc1cccn2c(=O)c(/C=C3\SC(=S)N(CC(C)C)C3=O)c(NCCCOC(C)C)nc12 | 4.14% | 
99 | O=C(Oc1ccc2c(c1)CCC2)N1CCOCC1 | 62% | 
100 | Cc1ccc(S(=O)(=O)CCC(=O)OCC(=O)NCCc2ccc(S(N)(=O)=O)cc2)cc1 | -10.4% | 
101 | Cc1ccc2c(c1)N(CC(=O)N1CCC(C)CC1)C(=O)c1cccnc1O2 | -21.1% | 
102 | O=C(c1ccncc1)N1CCN(S(=O)(=O)c2cccc([N+](=O)[O-])c2)CC1 | 1.94% | 
103 | O=C(OCC(=O)c1c[nH]c2ccccc12)c1cccc(O)c1 | 334% | 
